# High-throughput results (PubChem BioAssay)
# BAZ2B block = qHTS Assay for Inhibitors of BAZ2B; Potency, µM (titrated, usually from 114 µM), for the others: at the top dose activity change, negative = inhibition, hits mostly inhibitors; actives 4.4% (n = 360,000); AlphaScreen BAZ2B-H3K14Ac peptide displacement; note: % is set by controls: 0 for no effect and ±100 for the full control effect; nearly all actives have a fitted effect of over 60% in size
#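 AlphaScreen displacement of biotin-H3(5-23)K14Ac peptide (50 nM final) from BAZ2B (50 nM final) in PBS pH 7.4, 0.01% Tween-20; complex preformed 30 min RT, then compounds (top 110 uM) 30 min RT, beads 20 min dark.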
# HP1b chromo inh = HTS for Inhibitors of HP1-beta Chromodomain Interactions with Methylated Histone Tails; Chromobox protein homolog 1 (Homo sapiens), P83916; AlphaScreen HP1-beta / biotin-H3K9me3 peptide binding; Potency, µM (highest dose often 114 µM), for inactives: top-dose activity change, negative = inhibition, usual class: inhibitors; actives 0.56% (n = 390,000); note: nearly all actives have a fitted effect of over 70% in size
# Target sequence (P83916 whole entry, looked up): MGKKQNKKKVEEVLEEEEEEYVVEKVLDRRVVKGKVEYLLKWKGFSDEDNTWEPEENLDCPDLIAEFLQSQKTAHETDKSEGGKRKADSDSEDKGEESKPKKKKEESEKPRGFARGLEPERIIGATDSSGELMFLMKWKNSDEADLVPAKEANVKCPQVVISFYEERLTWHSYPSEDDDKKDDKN
#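 Compound inhibition of the preformed complex between 50 nM HP1-beta and 50 nM biotinylated H3K9me3 peptide was read by AlphaScreen. Buffer was PBS pH 7.4 with 0.01% Tween-20. Incubations ran 30 min at room temperature, with 10 ug/mL donor/acceptor beads.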
# L3MBTL1 inh = qHTS Assay for the Inhibitors of L3MBTL1; Lethal(3)malignant brain tumor-like protein 1 (Homo sapiens), Q9Y468; AlphaScreen L3MBTL1–H3K9me1 peptide binding; Potency, µM (highest dose often 57.1 µM), without a hit: at the top dose activity, negative = inhibition, usual class: inhibitors; actives 0.66% (n = 230,000); note: % is set by controls: 0 for no effect and ±100 for the full control effect; nearly all actives have a fitted effect of over 60% in size
#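 AlphaScreen assay: L3MBTL1 (50 nM final) was preincubated 30 min at room temperature with biotinylated H3(1-15)K9me1 peptide (75 nM final), then 30 min with library compounds; streptavidin donor and nickel chelate acceptor beads (10 ug/mL final) added, 30 min dark.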
# JMJD2A Tudor = qHTS Assay for Inhibitors of JMJD2A-Tudor Domain; Lysine-specific demethylase 4A (Homo sapiens), O75164; AlphaScreen JMJD2A-Tudor / H3K4me3 peptide binding; Potency, µM (highest dose often 114 µM), for inactives: at the top dose activity change, negative = inhibition, hits mostly inhibitors; actives 4.4% (n = 390,000); AID 504339, 2011; note: % is set by controls: 0 for no effect and ±100 for the full control effect; nearly all actives have a fitted effect of over 50% in size
# G9a block = qHTS Assay for Inhibitors of Histone Lysine Methyltransferase G9a. Histone-lysine N-methyltransferase EHMT2 (Homo sapiens), Q96KQ7. G9a H3K9 monomethylation, AlphaScreen, 2 h. Potency, µM (titrated, usually from 102 µM), without a hit: at the top dose activity, negative = inhibition, usual class: inhibitors. actives 8.8% (n = 350,000). AID 504332, 2011; note: % is set by controls: 0 for no effect and ±100 for the full control effect; nearly all actives have a fitted effect of over 75% in size
# Target sequence (Q96KQ7 913-1193 limits assumed): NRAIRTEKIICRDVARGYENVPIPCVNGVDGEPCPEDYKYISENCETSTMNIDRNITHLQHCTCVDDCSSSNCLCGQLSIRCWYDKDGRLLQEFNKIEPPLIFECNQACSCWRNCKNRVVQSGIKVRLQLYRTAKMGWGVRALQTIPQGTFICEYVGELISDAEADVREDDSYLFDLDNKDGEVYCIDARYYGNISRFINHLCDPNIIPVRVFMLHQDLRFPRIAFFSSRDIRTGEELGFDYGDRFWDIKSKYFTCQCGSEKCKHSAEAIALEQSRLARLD
#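 Quantitative HTS format: methyltransferase activity on a biotin-tagged H3K9 peptide is measured by AlphaScreen, using a rabbit anti-monomethyl-H3K9 antibody with streptavidin donor and anti-IgG acceptor beads. Final levels are 20 nM enzyme, 500 nM peptide, 20 uM SAM; 2 h RT.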
# Starred values were filed as active, the others as inactive; ? = inconclusive; · = no result given; [ ] = remark or other dose. Sampled rows, rich in hits. Any-hit rate of the full collection: about 11%. Calls come from the whole dose curve; as a rule, active = well fitted inhibition curve with a large enough effect; inconclusive = small, poorly fitted or top-dose-only effect; inactive = no such curve, though single readings can be large or run the other way. Potency is the fitted concentration of half-maximal effect.
SMILES,BAZ2B block,HP1b chromo inh,L3MBTL1 inh,JMJD2A Tudor,G9a block
CC1=C(C(=O)Nc2ccccc2)C(c2ccccc2C)n2nc(SCC(=O)c3ccc(C)cc3)nc2N1 (stereo unspecified),-4.6%,21.5%,·,-20.3%,14.2%[59 µM]
O=S(=O)(c1cccc(F)c1)N1CCN(c2nc(-c3cccnc3)nc3ccccc23)CC1,·,21.8%,1.2%,-21.8%,·
Cc1onc(-c2ccccc2)c1-c1n[nH]c(=S)n1-c1ccc(C(=O)O)cc1,?,29.0%,·,44.7µM*,?
O=C(C1CCN(CCCc2ccccc2)CC1)N(CCc1ccccc1)Cc1ccccc1,?,?,-6.3%,1.12µM*,14.1µM*
Cc1cccc(-c2nc(CS(=O)CC(=O)N3CCc4ccccc4C3)c(C)o2)c1 (stereo unspecified),2.3%,22.7%,-2.7%,-14.8%,31.6µM*
O=C(CN1CCOc2ccccc21)NCc1ccc(Cl)cc1,?,28.1%,-13.2%,-18.3%,50.1µM*
CCOc1ccc(N=c2scc(-c3ccc(OC)cc3)n2CCO)cc1,?,-21.3%,?,?,2.82µM*
CCCn1c(-c2ccc(S(=O)(=O)N3CCOCC3)cc2)csc1=Nc1ccc(OCC)cc1,?,?,·,?,12.6µM*
O=C(Nc1ccccc1N1CCCC1)C1CCN(C(=O)c2ccc(Cl)cc2)CC1,-9.7%,-11.9%,0.2%,-29.0%,50.1µM*
COc1ccccc1CCNC(=O)Cc1c(C)c2cc3c(C)coc3cc2oc1=O,-2.4%,34.7%,·,-10.1%,3.3%[59 µM]
O=C(Nc1ccccc1F)Nc1cc(S(=O)(=O)N2CCOCC2)ccc1N1CCCC1,·,11.7%,·,-18.2%,?
COc1ccc(C(C#N)N2N=C(C)CC2c2ccccc2)cc1 (stereo unspecified),-2.9%,32.0%,·,-3.5%,44.7µM*
COc1ccc(-c2cc(C(=O)NNC(=S)NC(=O)c3c(-c4ccccc4)noc3C)[nH]n2)cc1,-20.1%,22.1%,-2.5%[11.4 µM],-15.6%,44.7µM*
Fc1ccc(-c2ccc(/C=N\n3cnnc3)o2)cc1Cl,-29.9%,28.1%,-0.2%,-17.8%,1.9%[59 µM]
O=C(C1CCN(S(=O)(=O)c2ccc(Br)s2)CC1)N1CCN(c2cccc(Cl)c2)CC1,5.9%,36.9%,·,1.0%,2.8%[59 µM]
Cn1c(=O)[nH]c(=O)c2c1[nH]c(=S)n2CCCc1ccccc1,25.1µM*,10µM*,7.2%,3.16µM*,·
CCOC(=O)c1cccc(NC(=O)c2cc3c(Cl)nc4ccc(C)cc4c3s2)c1,-4.9%,33.5%,·,-1.7%,-24.4%[59 µM]
CCN1CCC(Nc2ccnc3cc(Cl)ccc23)CC1,-10.1%,24.2%,-14.7%,-6.1%,31.6µM*
CC(=O)c1cccc(OCC(O)CNCC2COc3ccccc3O2)c1 (stereo unspecified),31.6µM*,50.1µM*,·,0.794µM*,25.7%[0.501 µM]
O=c1[nH]cnc2c1ncn2[C@@H]1C[C@@H](O)[C@H](CO)O1,3.7%,18.7%,·,-6.5%,12.1%
CCN(CC(=O)Nc1ccc2c(c1)OCCO2)CC(=O)Nc1ccccc1C(F)(F)F,·,28.2µM*,-7.4%,5.01µM*,·
Cn1c(N)c(C#N)c2c(c1=S)COC(C)(C)C2,1.6%,12.1%,·,-10.9%,-16.0%
NNc1nc(Nc2ccccc2)nc(Nc2ccccc2)n1,22.4µM*,39.5%,-28.0%,-29.2%,34.9%
O=C(O)c1ccc(Cl)c(S(=O)(=O)Nc2ccccc2C(=O)Nc2ccc(Cl)cc2)c1,-9.2%,-25.0%,·,-14.7%,?
Cc1ccc(-c2ccc(/C=N\n3cnnc3)o2)c(Br)c1,-27.2%,9.5%,3.8%,?,?
SMILES,BAZ2B block,HP1b chromo inh,L3MBTL1 inh,JMJD2A Tudor,G9a block
COc1cccc(NC(=O)Cn2c(=O)n(Cc3ccc(C(=O)NCc4ccc5c(c4)OCO5)cc3)c(=O)c3ccccc32)c1,0.9%,33.1%,·,-5.8%,0.2%[59 µM]
Cc1ccc(Cl)cc1N1CCN(C(=O)CCCn2c(=O)[nH]c3ccc(Br)cc3c2=O)CC1,-11.9%,14.5%,·,-23.2%,-28.0%[59 µM]
Cc1ccccc1-c1nc(CS(=O)(=O)CC(=O)N2CCN(c3ccccc3)CC2)c(C)o1,?,0.9%,·,-27.9%,?
Cc1ccc(NC(=S)NNc2ccc([N+](=O)[O-])cc2S(=O)(=O)Nc2ccccc2C(=O)O)cc1C,11.2µM*,?,-21.6%,50.1µM*,11.2µM*
CCOC(=O)C1CCCN(C2CC(=O)N(c3cccc(C)c3)C2=O)C1 (stereo unspecified),?,40.1%,2.7%,?,28.2µM*
CC(=O)c1c(C)[nH]c(C(=O)CSc2ccc(F)cc2)c1C,-2.3%,22.9%,-2.2%,-12.0%,-26.8%
O=P(O)(O)OP(=O)(O)OP(=O)(O)O,·,·,·,·,22.7%[59 µM]
COCCN(CCOC)Cc1cc(=O)oc2cc3c(cc12)CCC3,-25.6%,51.8%,-7.9%,-12.2%,50.1µM*
CCC(=O)c1ccc(OCCn2cnc3ccccc32)cc1,-25.6%,4.7%,1.4%,79.4µM*,11.4%[12.7 µM]
CC(=O)Nc1ccc(C=NN=C2c3ccccc3-c3ccccc32)cc1,·,-13.3%,·,?,·
CCN(CC(=O)NC1CCS(=O)(=O)C1)C(C)C(=O)Nc1ccc(F)cc1 (stereo unspecified),-5.3%,65.8%,1.1%,2.7%,3.1%[2.33 µM]
CCS(=O)(=O)c1ccc(N=Nc2ccc(O)c3ncccc23)c(OC)c1,5.62µM*,50.1µM*,·,20µM*,7.08µM*
COc1ccc(OC)c(NC(=O)NCCc2c[nH]c3ccccc23)c1,?,-13.0%,·,-31.5%,79.4µM*
Cc1nc2[nH]c(=S)n(C)c(=O)c2nc1C,-11.3%,15.5%,3.0%,89.1µM*,44.7µM*
COC(=O)C1=C[C@@H](C(=O)OC)C2C3=C(C(=O)[C@@]2(C)NC(=O)c2ccccc2)[C@H](C)[C@@H]2C(=O)NC(=O)[C@@H]2[C@@H]3C1 (stereo partly specified),·,13.8%,·,-10.3%,·
CCS(=O)(=O)C1=NN2C(=N)/C(=C\c3ccc(SCc4ccco4)o3)C(=O)N=C2S1,50.1µM*,?,31.6µM*,31.6µM*,12.6µM*
COc1ccc(OC)c(CNc2nc3ccc(C)cc3n3nnnc23)c1,-6.1%,23.7%,·,-17.2%,8.8%[59 µM]
Oc1ccccc1/C=N/N1CCN(c2ccccn2)CC1,?,5.2%,-29.8%,?,-5.2%
Cc1cccc(Cn2cc3c(=O)n(CC(=O)Nc4ccc(C)c(F)c4)nc-3c3cc(F)ccc32)c1,-3.0%,23.7%,·,3.4%,2.6%[59 µM]
O=[N+]([O-])c1cccc(/C=N/N=C\c2ccccc2)c1,-37.2%,33.7%,-1.6%,-28.8%,38.9%
Cc1ccc2c(c1)N(CCCC(=O)NCc1cccc(F)c1)C(=O)CO2,1.3%,18.3%,·,-10.1%,6.0%[59 µM]
CCC1Sc2ccc(S(=O)(=O)CCC(=O)Nc3ccc(C(=O)OC)cc3)cc2NC1=O (stereo unspecified),?,?,·,20µM*,10.7%[59 µM]
